According to PubChem BioAssay AID1053133 (Broad Institute, 2014):
Out of some 89,000 compounds screened, about 10 (0.01%) were called active. Not shown: some 10% with an inconclusive outcome. No stated cut-off is given here; in the data, active means activity change below about -37% (passing the limit was not always enough); inconclusive means no clear call, values can overlap the other calls; tested in A549 cells. A selection follows.

Experiment: Vaccinia orthopox stage-specific inhibition, primary screen, cell-based, single point (AID 1053133)
Conditions: Vaccinia-infected cells, mCherry/Venus stage reporter fluorescence, stronger effect = lower value, concentration not given here; activity change (Venus): measured here: Venus reporter, other viral stage

Row | SMILES | activity change (Venus) | activity change (mCherry)
1 | O=C(C[C@H]1C=C[C@@H](NC(=O)C2CCOCC2)[C@@H](CO)O1)NCC1CCCCC1 | 1.03% | 8.68% (inactive)
2 | O=C(CC1CC1)Nc1ccc2c(c1)[C@@H]1C[C@@H](CC(=O)NC3CCCCC3)O[C@@H](CO)[C@@H]1O2 | -4.69% | -3.33% (inactive)
3 | O=C(Nc1cc(F)ccc1F)N[C@@H]1C=C[C@@H](CC(=O)N2CCc3ccccc3C2)O[C@@H]1CO | -0.0639% | -17.7% (inactive)
4 | C[C@H](CO)N1C[C@H](C)[C@@H](CN(C)C(=O)c2cnccn2)Oc2ncc(Br)cc2C1=O | -0.956% | 2.65% (inactive)
5 | CCCNC(=O)N(C)C[C@H]1Oc2cc(C3=CCCCC3)ccc2S(=O)(=O)N([C@H](C)CO)C[C@H]1C | -0.298% | -6.09% (inactive)
6 | Cc1ccccc1S(=O)(=O)N[C@H]1CC[C@H](CCn2cc(-c3ccc(F)cc3)nn2)O[C@H]1CO | -25.8% | -28.8% (inactive)
7 | C[C@H]1CCCCO[C@H](CN(C)S(=O)(=O)c2cn(C)cn2)[C@@H](C)CN([C@@H](C)CO)C(=O)c2cc(NC(=O)C3CCCCC3)ccc2O1 | 4.42% | 9.05% (inactive)
8 | O=C(Nc1nccs1)[C@@H]1[C@@H](CO)[C@@H]2Cn3c(ccc(-c4cccnc4)c3=O)[C@@H]2N1CC1CC1 | 2.33% | 16.6% (inactive)
9 | COc1cccc(-c2cnc3c(c2)C(=O)N([C@H](C)CO)C[C@H](C)[C@@H](CN(C)Cc2ccc(C(=O)O)cc2)O3)c1 | 12.8% | 13.4% (inactive)
10 | COc1ccccc1-c1cnc2c(c1)C(=O)N([C@H](C)CO)C[C@H](C)[C@@H](CN(C)C(=O)CC1CC1)O2 | -0.21% | 5.06% (inactive)
11 | O=C(C[C@H]1CC[C@H]2[C@@H](COC[C@@H](O)CN2Cc2ccccc2F)O1)NCc1ccccc1F | 2.5% | -8.36% (inactive)
12 | O=C(C[C@H]1CC[C@H]2[C@@H](COC[C@@H](O)CN2S(=O)(=O)c2ccc(Cl)cc2)O1)NCCN1CCCCC1 | 2.96% | 7.02% (inactive)
13 | COCC#Cc1ccc(CC[C@H]2O[C@H]3CC[C@@H](CO)O[C@H]3C[C@H]2NC(=O)Nc2c(C)noc2C)cc1 | 12.1% | 18.6% (inactive)
14 | CC(=O)N(C)C[C@@H]1Oc2ncc(C#Cc3ccccn3)cc2C(=O)N([C@@H](C)CO)C[C@@H]1C | 9.68% | 7.16% (inactive)
15 | O=C(Cc1ccncc1)NCC[C@H]1CC[C@H](NC(=O)Nc2cccc(F)c2)[C@H](CO)O1 | 5.2% | 3.69% (inactive)
16 | COc1ccc(NC(=O)Nc2ccc3c(c2)C(=O)N([C@@H](C)CO)C[C@@H](C)[C@@H](CN(C)C(=O)Nc2ccc(F)cc2)OCCCC[C@@H](C)O3)cc1 | -5.96% | 0.168% (inactive)
